# Assay results as given in PubChem BioAssay (Tox21).
# Several values for one entry are separate records, joined by “and”; a condition that tells them apart may be missing. Equal values may be shown once. A number with no mark means an inactive call. A call without a number means that no potency is given here. Activity calls are given as the source filed them. Unless noted, calls come from the whole dose curve; as a rule, active = well fitted curve in the direction sought with a large enough effect in the repeat runs; inconclusive = weak or mixed curves; inactive = no such curve, though single readings can be large; an effect the other way counts as inactive or inconclusive.
# Assays:
# [1] = qHTS assay to identify small molecule antagonists of the thyroid receptor (TR) signaling pathway - cell viability counter screen (AID 743064); note: nearly all actives have a fitted effect of over 50% in size; note: potency is the fitted concentration of half-maximal effect
# In short: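 GH3.TRE-Luc rat pituitary cells carrying a TRE-luciferase reporter were treated with compound plus 1 nM T3 (final) for 23.5 h at 37 °C. Viability was then read in the same wells by CellTiter-Fluor fluorescence after a further 30 min.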
# [2] = qHTS assay to identify small molecule antagonists of the thyroid receptor (TR) signaling pathway (AID 743065); note: nearly all actives have a fitted effect of over 55% in size; note: potency is the fitted concentration of half-maximal effect
# In short: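 GH3.TRE-Luc rat pituitary cells carrying two TR response elements driving luciferase were plated for 4 h, given compound plus 1 nM T3 (final), and incubated 23.5 h at 37 C. ONE-Glo luminescence measured reporter inhibition; CellTiter-Fluor fluorescence tracked cytotoxicity.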
# [3] = system: thyroid hormone receptor (rat, GH3 cells); assay: qHTS assay to identify small molecule agonists of the thyroid receptor (TR) signaling pathway (AID 743066; calls by dose curve)
# [4] = biological target: Estrogen receptor (Homo sapiens) (UniProt P03372); assay: qHTS assay to identify small molecule antagonists of the estrogen receptor alpha (ER-alpha) signaling pathway (AID 743069; active = well fitted curve in the direction sought with a large enough effect in the signal ratio in the repeat runs, not every such curve was filed as active; inconclusive = weak or mixed curves, or effect the other way; inactive = no such curve, though single readings can be large or run the other way; the % refers to the signal ratio; note: potency is the fitted concentration of half-maximal effect)
# Chain of Estrogen receptor (Homo sapiens) (P03372 whole entry, looked up): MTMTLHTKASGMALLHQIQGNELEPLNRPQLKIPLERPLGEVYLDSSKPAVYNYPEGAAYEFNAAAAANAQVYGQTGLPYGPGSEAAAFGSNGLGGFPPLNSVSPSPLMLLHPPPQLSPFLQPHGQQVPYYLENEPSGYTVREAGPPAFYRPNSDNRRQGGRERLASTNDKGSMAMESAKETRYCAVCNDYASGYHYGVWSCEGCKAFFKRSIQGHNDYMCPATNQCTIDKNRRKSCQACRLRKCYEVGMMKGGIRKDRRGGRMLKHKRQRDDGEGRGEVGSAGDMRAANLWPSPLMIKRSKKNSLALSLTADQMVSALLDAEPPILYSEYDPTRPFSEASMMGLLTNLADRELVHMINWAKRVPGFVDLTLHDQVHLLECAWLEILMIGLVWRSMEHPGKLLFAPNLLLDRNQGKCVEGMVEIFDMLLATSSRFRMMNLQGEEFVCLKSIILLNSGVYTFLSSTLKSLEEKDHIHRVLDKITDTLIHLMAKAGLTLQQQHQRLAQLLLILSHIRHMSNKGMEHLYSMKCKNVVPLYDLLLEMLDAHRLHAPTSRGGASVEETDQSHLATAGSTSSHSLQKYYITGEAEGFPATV
# In short: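 A 17beta-estradiol challenge was applied right after compound transfer to ER-alpha-UAS-bla HEK293 cells previously kept in charcoal-stripped serum. Plates stood 18 hr at 37C and 5% CO2; fluorescence was read following 2 hr FRET substrate loading at room temperature.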
# [5] = qHTS assay to identify small molecule antagonists of the estrogen receptor alpha (ER-alpha) signaling pathway - cell viability counter screen (AID 743074; calls by dose curve;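 note: HEK293 cells carrying ER-alpha-UAS-bla reporter stimulated with 17beta-estradiol; nearly all actives have a fitted effect of over 45% in size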)
# [6] = biological target: Estrogen receptor (Homo sapiens) (UniProt P03372); assay: qHTS assay to identify small molecule agonists of the estrogen receptor alpha (ER-alpha) signaling pathway (AID 743075; calls by dose curve;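 note: HEK293 GripTite cells with ER-alpha and UAS-driven beta-lactamase reporter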; note: potency is the fitted concentration of half-maximal effect)
# [7] = biological target: Estrogen receptor (Homo sapiens) (UniProt P03372); assay: qHTS assay to identify small molecule agonists of the estrogen receptor alpha (ER-alpha) signaling pathway using the BG1 cell line (AID 743079); details: BG1Luc4E2 cells, ERE-luciferase agonist, 22 h; activation: at 70.3 µM (top of the series); note: nearly all actives have a fitted effect of over 20% in size; note: potency is the fitted concentration of half-maximal effect
# [8] = qHTS assay to identify small molecule antagonists of the estrogen receptor alpha (ER-alpha) signaling pathway using the BG1 cell line (AID 743080; calls by dose curve;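 note: BG1 cells stimulated with 17beta-estradiol alongside compound; nearly all actives have a fitted effect of over 25% in size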; note: potency is the fitted concentration of half-maximal effect)
# In short: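 Quantitative HTS on the Tox21 10K library: BG1 cells with endogenous ER-alpha and ERE-luciferase reporter, 17beta-estradiol stimulation, 21.5 h compound exposure, luminescence endpoint with parallel fluorescence cytotoxicity counter-read.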
# [9] = qHTS assay to identify small molecule antagonists of the estrogen receptor alpha (ER-alpha) signaling pathway using the BG1 cell line - cell viability counter screen (AID 743081);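 note: compound given together with 17beta-estradiol as the ER stimulus; nearly all actives have a fitted effect of over 45% in size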; note: potency is the fitted concentration of half-maximal effect
# [10] = biological target: Aromatase (Homo sapiens) (UniProt P11511); assay: qHTS assay to identify aromatase inhibitors (AID 743083); note: nearly all actives have a fitted effect of over 55% in size
# Chain of Aromatase (Homo sapiens) (P11511 whole entry, looked up): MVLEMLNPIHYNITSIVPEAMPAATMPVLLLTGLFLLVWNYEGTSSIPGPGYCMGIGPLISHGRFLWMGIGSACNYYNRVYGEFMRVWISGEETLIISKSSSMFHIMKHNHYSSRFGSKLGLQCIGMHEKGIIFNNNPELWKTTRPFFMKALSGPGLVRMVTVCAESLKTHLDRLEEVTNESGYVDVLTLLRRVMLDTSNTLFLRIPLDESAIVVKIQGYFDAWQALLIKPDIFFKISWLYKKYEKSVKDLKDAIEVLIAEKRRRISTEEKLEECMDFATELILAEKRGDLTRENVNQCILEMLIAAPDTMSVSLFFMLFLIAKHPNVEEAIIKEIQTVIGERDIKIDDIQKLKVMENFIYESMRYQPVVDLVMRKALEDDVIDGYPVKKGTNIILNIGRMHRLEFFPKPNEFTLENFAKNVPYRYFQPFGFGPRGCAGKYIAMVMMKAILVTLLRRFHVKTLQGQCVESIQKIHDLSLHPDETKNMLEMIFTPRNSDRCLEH
# [11] = qHTS assay to identify aromatase inhibitors - cell viability counter screen (AID 743084);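 note: cells stimulated with testosterone during compound exposure; nearly all actives have a fitted effect of over 55% in size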; note: potency is the fitted concentration of half-maximal effect
# [12] = biological target: Aryl hydrocarbon receptor (Homo sapiens) (UniProt P35869); assay: qHTS assay to identify small molecule that activate the aryl hydrocarbon receptor (AhR) signaling pathway (AID 743085);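 note: HG2L7.5c1 human HepG2 liver cells with stably integrated DRE-driven firefly reporter; nearly all actives have a fitted effect of over 15% in size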
# Chain of Aryl hydrocarbon receptor (Homo sapiens) (P35869 whole entry, looked up): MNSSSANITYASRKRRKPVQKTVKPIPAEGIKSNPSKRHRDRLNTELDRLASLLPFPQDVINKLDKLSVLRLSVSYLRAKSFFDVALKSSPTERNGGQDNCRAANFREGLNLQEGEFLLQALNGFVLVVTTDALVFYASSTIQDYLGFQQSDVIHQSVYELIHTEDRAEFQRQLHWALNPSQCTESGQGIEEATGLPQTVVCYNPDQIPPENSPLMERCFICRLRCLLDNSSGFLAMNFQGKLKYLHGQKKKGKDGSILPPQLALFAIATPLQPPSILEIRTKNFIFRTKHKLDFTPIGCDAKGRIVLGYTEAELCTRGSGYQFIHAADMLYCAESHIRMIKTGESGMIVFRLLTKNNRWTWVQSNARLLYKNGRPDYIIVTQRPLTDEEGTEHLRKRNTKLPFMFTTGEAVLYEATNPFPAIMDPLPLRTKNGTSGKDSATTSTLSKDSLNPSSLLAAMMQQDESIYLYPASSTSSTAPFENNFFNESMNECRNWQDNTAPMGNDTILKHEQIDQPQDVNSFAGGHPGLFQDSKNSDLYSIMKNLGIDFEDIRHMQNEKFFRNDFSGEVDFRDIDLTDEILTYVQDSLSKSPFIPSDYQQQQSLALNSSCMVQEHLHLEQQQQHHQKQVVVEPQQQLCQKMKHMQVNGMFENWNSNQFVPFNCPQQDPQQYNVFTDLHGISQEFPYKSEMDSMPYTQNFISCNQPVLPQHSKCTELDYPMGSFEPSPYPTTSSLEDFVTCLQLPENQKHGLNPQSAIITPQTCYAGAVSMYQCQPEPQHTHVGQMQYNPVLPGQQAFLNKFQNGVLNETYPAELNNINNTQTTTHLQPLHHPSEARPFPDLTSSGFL
# In short: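 HepG2 cells (HG2L7.5c1) stably carrying a firefly luciferase reporter driven by 20 dioxin responsive elements were exposed to compound for 24 h at 37C after a 5 h settling period; luminescence rise (ONE-Glo) indicated activation.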
# [13] = qHTS assay to identify small molecule that activate the aryl hydrocarbon receptor (AhR) signaling pathway - cell viability counter screen (AID 743086); note: nearly all actives have a fitted effect of over 45% in size; note: potency is the fitted concentration of half-maximal effect
# In short: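 HepG2-AhR-luc (HG2L7.5c1) cells, 4000/well, were preincubated 5 h at 37C, exposed to compound in qHTS format for 24 hr at 37C, then given CellTiter-Fluor for 30 min; viability was read as fluorescence in the reporter wells.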
# [14] = qHTS assay for small molecule agonists of the antioxidant response element (ARE) signaling pathway - cell viability counter screen (AID 743203; calls by dose curve; note: nearly all actives have a fitted effect of over 55% in size)
# In short: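 ATP content via CellTiter-Glo luminescence served as the viability measure. Cells: ARE-bla HepG2, 2,000 per well. Exposure: 16 hrs, 37C/5% CO2.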
# [15] = qHTS assay for small molecule activators of the heat shock response signaling pathway - cell viability counter screen (AID 743209); note: nearly all actives have a fitted effect of over 50% in size
# In short: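 Compounds dissolved in DMSO were added to overnight-plated HSE-bla HeLa cells and left 5 h at 37 C. Cell viability was quantified by luminescence using CellTiter-Glo.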
# [16] = qHTS assay for small molecule activators of the heat shock response signaling pathway (AID 743210; active = well fitted activation curve with a large enough effect in the signal ratio in the repeat runs, with a control signal flat, not every such curve was filed as active; inconclusive = weak or mixed curves; the % refers to the signal ratio)
# In short: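 Heat shock element–beta-lactamase HeLa reporter cells; qHTS with compounds for 5 h at 37 C; detection by FRET substrate fluorescence after 2.5 h at RT.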
# [17] = qHTS assay for small molecule agonists of the antioxidant response element (ARE) signaling pathway (AID 743202; active = well fitted activation curve with a large enough effect in the signal ratio in the repeat runs, not every such curve was filed as active; inconclusive = weak or mixed curves, or effect the other way; inactive = no such curve, though single readings can be large or run the other way; the % refers to the signal ratio)
# In short: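 Following a 16 h, 37 C exposure of reporter HepG2 cells (ARE-driven beta-lactamase, 2,000 cells/well) to compounds, FRET substrate was applied for 2 h at room temperature and fluorescence intensity recorded.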
# [18] = qHTS assay to identify small molecule antagonists of the peroxisome proliferator-activated receptor gamma (PPARg) signaling pathway - cell viability counter screen (AID 743194); note: nearly all actives have a fitted effect of over 55% in size
# In short: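 PPARg-UAS-bla HEK293H cells were plated, rested 5 h at 37 C, then treated with compounds plus rosiglitazone (50 nM final) for 17 h at 37 C; viability was then read by CellTiter-Glo luminescence after 30 min at room temperature.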
# [19] = biological target: Peroxisome proliferator-activated receptor gamma (Homo sapiens) (UniProt P37231); assay: qHTS assay to identify small molecule agonists of the peroxisome proliferator-activated receptor gamma (PPARg) signaling pathway (AID 743094; active = well fitted activation curve with a large enough effect in the signal ratio in the repeat runs, not every such curve was filed as active; inconclusive = weak or mixed curves, or effect the other way; inactive = no such curve, though single readings can be large or run the other way; the % refers to the signal ratio)
# Chain of Peroxisome proliferator-activated receptor gamma (Homo sapiens) (P37231 whole entry, looked up): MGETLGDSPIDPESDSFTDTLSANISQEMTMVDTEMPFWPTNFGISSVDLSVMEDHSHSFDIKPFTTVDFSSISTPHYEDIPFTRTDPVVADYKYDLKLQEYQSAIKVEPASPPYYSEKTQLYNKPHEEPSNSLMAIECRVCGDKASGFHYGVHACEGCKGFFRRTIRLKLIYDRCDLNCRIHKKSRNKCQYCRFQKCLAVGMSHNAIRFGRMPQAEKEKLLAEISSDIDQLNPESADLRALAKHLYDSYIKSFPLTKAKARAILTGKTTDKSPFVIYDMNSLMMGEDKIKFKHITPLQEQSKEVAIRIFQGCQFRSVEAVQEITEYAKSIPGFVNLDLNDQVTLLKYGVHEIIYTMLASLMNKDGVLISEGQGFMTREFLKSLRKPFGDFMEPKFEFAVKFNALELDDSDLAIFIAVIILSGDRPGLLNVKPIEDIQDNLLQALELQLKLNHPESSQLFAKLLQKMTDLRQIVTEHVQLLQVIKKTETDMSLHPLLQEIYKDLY
# In short: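 Agonism was assessed in a beta-lactamase reporter system, HEK293H cells with a stably integrated UAS-bla construct under PPARg control; the 17 h treatment at 37C preceded a 1 h room-temperature FRET substrate read.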
# [20] = biological target: Peroxisome proliferator-activated receptor gamma (Homo sapiens) (UniProt P37231); assay: qHTS assay to identify small molecule antagonists of the peroxisome proliferator-activated receptor gamma (PPARg) signaling pathway (AID 743191; calls by dose curve; note: nearly all actives have a fitted effect of over 30% in size)
# In short: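 GeneBLAzer PPARg UAS-bla HEK293H cells carrying a UAS-driven beta-lactamase reporter were plated at 3000 cells/well, preincubated 5 h at 37C, then given compound for 17 h at 37C; LiveBLAzer B/G FRET substrate was read after 1 h at room temperature.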
smiles,measurement,setting,value
O=C(O)Cc1ccc(-c2ccccc2)cc1,Potency,[1],inactive
same,Potency,[2],inactive
same,outcome,[3],inactive
same,Potency,[4],inactive
same,Potency,[5],inactive
same,Potency,[6],inactive
same,Potency,[7],inactive
same,Potency,[8],inactive
same,Potency,[9],inactive
same,Potency,[10],inactive
same,Potency,[11],inactive
same,Potency,[12],inactive
same,Potency,[13],inactive
same,Potency,[14],inactive
same,Potency,[15],inactive
same,Potency,[16],inactive
CC#N,Potency,[1],inactive
same,Potency,[2],inactive
same,outcome,[3],inactive
same,Potency,[4],inactive
same,Potency,[5],inactive
same,Potency,[6],inactive
same,Potency,[7],inactive
same,Potency,[8],inactive
same,Potency,[9],inactive
same,Potency,[10],inactive
same,Potency,[11],inactive
same,Potency,[12],inactive
same,Potency,[13],inactive
same,Potency,[17],inactive
same,Potency,[14],inactive
same,Potency,[16],inactive
CC1(C)O[C@@H]2C[C@H]3[C@@H]4CCC5=CC(=O)C=C[C@]5(C)[C@H]4[C@@H](O)C[C@]3(C)[C@]2(C(=O)CO)O1,Potency,[1],inactive
same,Potency,[2],inactive
same,outcome,[3],inactive
same,Potency,[4],inactive
same,Potency,[5],inactive
same,Potency,[6],inactive
same,Potency,[7],0.596 µM (active)
same,Potency,[9],inactive
same,Potency,[10],inactive
same,Potency,[11],inactive
same,Potency,[12],inactive
same,Potency,[13],inactive
same,Potency,[18],inactive
same,Potency,[17],inactive
same,Potency,[14],inactive
same,Potency,[15],inactive
same,Potency,[16],inactive
CCC(C(=O)OCCOCCN(CC)CC)c1ccccc1 (stereo not drawn),Potency,[1],inactive
same,Potency,[2],inactive
same,outcome,[3],inactive
same,Potency,[4],inactive
same,Potency,[5],inactive
same,Potency,[6],inactive
same,Potency,[7],inactive
same,Potency,[8],inactive
same,Potency,[9],inactive
same,Potency,[10],inactive
same,Potency,[11],inactive
same,Potency,[13],inactive
same,Potency,[19],inactive
same,Potency,[17],inactive
same,Potency,[14],inactive
same,Potency,[15],inactive
same,Potency,[16],inactive
O=S(=O)(c1ccccc1)c1ccc(Cl)cc1,Potency,[1],inactive
same,Potency,[2],inactive
same,outcome,[3],inactive
same,Potency,[4],inactive
same,Potency,[5],inactive
same,Potency,[6],inactive
same,Potency,[8],68.6 µM (active)
same,Potency,[9],inactive
same,Potency,[10],inactive
same,Potency,[11],inactive
same,Potency,[12],inactive
same,Potency,[13],inactive
same,Potency,[19],inactive
same,Potency,[20],inactive
same,Potency,[14],inactive
same,Potency,[15],inactive
same,Potency,[16],inactive
CC(=O)Nc1ccccc1C,Potency,[1],inactive
same,Potency,[2],inactive
same,outcome,[3],inactive
same,Potency,[4],inactive
same,Potency,[6],inactive
same,Potency,[7],inactive
same,Potency,[8],inactive
same,Potency,[9],inactive
same,Potency,[10],inactive
same,Potency,[11],inactive
same,Potency,[12],inactive
same,Potency,[13],inactive
same,Potency,[19],inactive
same,Potency,[20],inactive
same,Potency,[18],inactive
same,Potency,[17],inactive
same,Potency,[15],inactive
same,Potency,[16],inactive
Cc1nc2ccccc2s1,Potency,[1],inactive
same,Potency,[2],inactive
same,outcome,[3],inactive
same,Potency,[4],inactive
same,Potency,[5],inactive
same,Potency,[6],inactive
same,Potency,[7],inactive
same,Potency,[8],inactive
same,Potency,[9],inactive
same,Potency,[10],inactive
same,Potency,[11],inactive
same,Potency,[13],inactive
same,Potency,[19],inactive
same,Potency,[17],inactive
same,Potency,[14],inactive
same,Potency,[15],inactive
C1COCO1,Potency,[1],inactive
same,Potency,[2],inactive
same,outcome,[3],inactive
same,Potency,[4],inactive
same,Potency,[6],inactive
same,Potency,[7],inactive
same,Potency,[8],inactive
same,Potency,[9],inactive
same,Potency,[10],inactive
same,Potency,[11],inactive
same,Potency,[13],inactive
same,Potency,[19],inactive
same,Potency,[20],inactive
same,Potency,[17],inactive
same,Potency,[14],inactive
same,Potency,[15],inactive
same,Potency,[16],inactive
CCC(=O)Oc1ccc(/C(CC)=C(\CC)c2ccc(OC(=O)CC)cc2)cc1,Potency,[1],54.5 µM (active)
same,Potency,[2],30.6 µM (active)
same,outcome,[3],inactive
same,Potency,[4],54.9 µM [inconclusive] (active)
same,Potency,[5],inactive
same,Potency,[6],0.0014 µM [inconclusive] (active)
same,activation,[7],77.1% (active)
same,Potency,[8],61.1 µM (active)
same,Potency,[9],inactive
same,Potency,[10],inactive
same,Potency,[11],inactive
same,Potency,[12],inactive
same,Potency,[13],inactive
same,Potency,[19],inactive
same,Potency,[14],inactive
O=C(NCCCN1CCOCC1)c1ccc(Cl)cc1,Potency,[1],inactive
same,Potency,[2],inactive
same,outcome,[3],inactive
same,Potency,[4],inactive
same,Potency,[5],inactive
same,Potency,[6],inactive
same,Potency,[7],inactive
same,Potency,[9],inactive
same,Potency,[10],inactive
same,Potency,[11],inactive
same,Potency,[12],inactive
same,Potency,[13],inactive
same,Potency,[19],inactive
same,Potency,[20],inactive
same,Potency,[17],inactive
same,Potency,[14],inactive
same,Potency,[15],inactive
same,Potency,[16],inactive
CC(C)=CC=O,Potency,[1],inactive
same,Potency,[2],inactive
same,outcome,[3],inactive
same,Potency,[4],inactive
same,Potency,[5],inactive
same,Potency,[6],inactive
same,Potency,[7],inactive
same,Potency,[8],inactive
same,Potency,[9],inactive
same,Potency,[10],inactive
same,Potency,[11],inactive
same,Potency,[13],inactive
same,Potency,[19],inactive
same,Potency,[17],inactive
same,Potency,[14],inactive
same,Potency,[15],inactive
same,Potency,[16],inactive
Cc1ccnc2ccccc12,Potency,[1],inactive
same,Potency,[2],inactive
same,outcome,[3],inactive
same,Potency,[4],inactive
same,Potency,[5],inactive
same,Potency,[6],inactive
same,Potency,[7],inactive
same,Potency,[8],inactive
same,Potency,[9],inactive
same,Potency,[10],inactive
same,Potency,[11],inactive
same,Potency,[13],inactive
same,Potency,[19],inactive
same,Potency,[20],inactive
same,Potency,[18],inactive
same,Potency,[17],inactive
same,Potency,[15],inactive
same,Potency,[16],inactive
O=Cc1c(Cl)cccc1Cl,Potency,[1],inactive
same,Potency,[2],inactive
same,outcome,[3],inactive
same,Potency,[4],inactive
same,Potency,[5],inactive
same,Potency,[6],inactive
same,Potency,[7],inactive
same,Potency,[8],inactive
same,Potency,[9],inactive
same,Potency,[10],inactive
same,Potency,[11],inactive
same,Potency,[13],inactive
same,Potency,[19],inactive
same,Potency,[20],inactive
same,Potency,[14],inactive
same,Potency,[15],inactive
same,Potency,[16],inactive
CO[C@H]1C=CO[C@@]2(C)Oc3c(C)c(O)c4c(O)c(c5c(c4c3C2=O)=NC2(CCN(CC(C)C)CC2)N=5)NC(=O)/C(C)=C\C=C/[C@H](C)[C@H](O)[C@@H](C)[C@@H](O)[C@@H](C)[C@H](OC(C)=O)[C@@H]1C,Potency,[1],29.8 µM (active)
same,Potency,[2],29.8 µM (active)
same,outcome,[3],inactive
same,Potency,[4],inactive
same,Potency,[5],inactive
same,Potency,[6],inactive
same,Potency,[7],inactive
same,Potency,[9],26.6 µM (active) and 53.3 µM (active)
same,Potency,[10],inactive
same,Potency,[11],30 µM (active)
same,Potency,[13],15 µM (active)
same,Potency,[18],inactive
same,Potency,[15],inactive
same,Potency,[16],inactive
CC(CCc1ccc2c(c1)OCO2)NN (stereo not drawn),Potency,[1],inactive
same,Potency,[2],inactive
same,outcome,[3],inactive
same,Potency,[4],inactive
same,Potency,[6],inactive
same,Potency,[8],inactive
same,Potency,[9],inactive
same,Potency,[10],inactive
same,Potency,[11],inactive
same,Potency,[13],inactive
same,Potency,[19],inactive
same,Potency,[20],inactive
same,Potency,[14],inactive
same,Potency,[15],inactive
same,Potency,[16],inactive
